Assay results as given in PubChem BioAssay (NCATS).
Records with an inconclusive call do not appear. Activity calls are given as the source filed them. The call rests on the fitted dose curve; in most records, active means well fitted curve in the direction sought with a large enough effect; inconclusive means small, poorly fitted or top-dose-only effect, or another doubt; inactive means no such curve, though single readings can be large; an effect the other way counts as inactive or inconclusive.

What was measured:
[1] = P-glycoprotein substrates identified in KB-3-1 adenocarcinoma cell line, qHTS therapeutic library screen (AID 1346986); further: nearly all actives have a fitted effect of over 60% in size
Summary of the method: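 In 1536-well format, 500 cells/well received pinned compound titrations and were incubated 72 h, 5% CO2. Viability was read by CellTiter-Glo; cytotoxic if AC50 < 10 uM and efficacy >50%.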

[2] = P-glycoprotein substrates identified in KB-8-5-11 adenocarcinoma cell line, qHTS therapeutic library screen (AID 1346987); further: nearly all actives have a fitted effect of over 65% in size; on activity change, negative = cytotoxicity: series mostly up to about 44 µM; on the % scale 0 is the no-effect control and ±100 the full control effect
Summary of the method: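 Luminescence from CellTiter-Glo, read 5 min after addition, quantified survival of KB-8-5-11 (P-gp-overexpressing) cells exposed to compounds for 72 h. AC50 was derived from concentration-response curves.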

[3] = tested on: Zika virus NS2B-NS3 protease (unlinked complex); test: Primary screen GU Rhodamine qHTS for Zika virus inhibitors: Unlinked NS2B-NS3 protease assay (AID 1347159); further: on the % scale 0 is the no-effect control and ±100 the full control effect; nearly all actives have a fitted effect of over 60% in size
Summary of the method: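 Buffer 10 mM Tris-HCl pH 8.0, 0.01% Tween 20. Unlinked protease 25 nM; compound preincubation 15 min, RT, protected from light. Substrate Rhod110, 1.5 microM; ~15% conversion in 15 min.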

[4] = tested on: Zika virus NS2B-NS3 protease (linked construct); test: Primary screen NINDS Rhodamine qHTS for Zika virus inhibitors (AID 1347160); further: nearly all actives have a fitted effect of over 55% in size; on activity change, negative = inhibition: on the % scale 0 is the no-effect control and ±100 the full control effect
Summary of the method: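 Aprotinin served as in-plate control. Conditions: 25 nM linked NS2B-NS3, pH 8.0 Tris buffer, titrated compounds, 15 min preincubation and 15 min reaction with 1.5 microM Rhod110 substrate at room temperature.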

CC1(C)CC[C@]2(C(=O)O)CC[C@]3(C)C(=CCC4[C@@]5(C)C[C@@H](O)[C@H](O)[C@@](C)(CO)C5[C@H](O)C[C@]43C)[C@@H]2C1 (some centres undefined)
inactive: Potency [1] | Potency [2] | Potency [3] | Potency [4]

O=C(O)CCc1cc2ccoc2cc1O[C@@H]1O[C@H](CO)[C@@H](O)[C@H](O)[C@H]1O
inactive: Potency [1] | Potency [2] | Potency [3] | Potency [4]

C[C@@H]1[C@H](O)[C@@H]2OC(=O)C3=C2[C@H](CCC3)[C@@]12C[C@@H](c1ccoc1)OC2=O
inactive: Potency [1] | Potency [2] | Potency [3] | Potency [4]

C[C@H]1CC[C@@]2(OC1)O[C@H]1CC3C4CC[C@H]5C[C@@H](O[C@@H]6O[C@H](CO)[C@H](O[C@@H]7O[C@H](CO)[C@@H](O)[C@H](O[C@@H]8OC[C@@H](O)[C@H](O)[C@H]8O)[C@H]7O[C@@H]7O[C@H](CO)[C@@H](O)[C@H](O)[C@H]7O)[C@H](O)[C@H]6O)[C@H](O)C[C@]5(C)C4=CC(=O)[C@]3(C)[C@H]1[C@@H]2C (some centres undefined)
inactive: outcome [1] inactive [at 9.29 µM] | activity change, negative = cytotoxicity [2] 4.95% [at 9.29 µM] | Potency [3] | Potency [4]

CSCC1OC(n2cnc3c(N)ncnc32)C(O)C1O (centres undefined)
inactive: Potency [1] | Potency [2] | Potency [3] | Potency [4]

CC1CCC2(C(=O)OC3OC(CO)C(O)C(O)C3O)CCC3(C)C(=CCC4C5(C)CCC(O)C(C)(CO)C5CCC43C)C2C1(C)O (centres undefined)
inactive: Potency [1] | Potency [2] | Potency [3] | Potency [4]

CC(=O)O[C@H]1C[C@@H](O)C(C)(C)C2C[C@@H](OC(C)=O)[C@@]3(C)C4=CCC(C(CO)CC(O)C5OC5(C)C)[C@]4(C)CCC3[C@]21C (some centres undefined)
inactive: Potency [1] | Potency [2] | Potency [3] | Potency [4]

COC(=O)C1=CO[C@@H](O[C@@H]2O[C@H](CO)[C@@H](O)[C@H](O)[C@H]2O)C2C1CC(O)C2C (some centres undefined)
inactive: Potency [1] | Potency [2] | Potency [3] | Potency [4]

Cc1c(O)cc2c(c1O)COC1(O)CCCOC21 (centres undefined)
inactive: Potency [1] | Potency [2] | Potency [3] | Potency [4]

C[C@@]1(C(=O)O)CCC[C@@]2(C)C3=CC[C@H]4C[C@@]3(CC[C@H]12)CC4(O)CO (some centres undefined)
inactive: Potency [1] | Potency [2] | Potency [3] | Potency [4]

C=C(C(=O)OC)[C@]12O[C@@](C)(CC[C@@]3(O)/C(=C\C)C(=O)O[C@]3(C)C[C@@H]1OC(=O)C(CO)CN1CCCC1C(=O)O)CC2=O (some centres undefined)
inactive: Potency [1] | Potency [2] | Potency [3] | Potency [4]

C[C@@H]1O[C@@H](O[C@@H]2[C@@H](O)[C@H](O[C@@H]3[C@@H](O)[C@@H](O)[C@H](O[C@H]4[C@H](OC(=O)[C@]56CCC(C)(C)C[C@H]5C5=CCC7[C@@]8(C)C[C@H](O)[C@H](O[C@@H]9O[C@H](C(=O)O)[C@@H](O)[C@H](O)[C@H]9O)[C@@](C)(CO)C8[C@H](O)C[C@@]7(C)[C@]5(C)C[C@H]6O)O[C@@H](CO)[C@@H]4O)O[C@H]3C)OC[C@H]2O)[C@H](O)[C@H](O)[C@H]1O (some centres undefined)
inactive: outcome [1] inactive [at 9.29 µM] | activity change, negative = cytotoxicity [2] 8.82% [at 9.29 µM] | activity change, negative = inhibition [3] 24.9% [at 19.1 µM] | Potency [4]

C/C(=C\C(=O)C[C@@]12C(=O)O[C@]3(C)CC[C@H]1C[C@H]23)C(N)=O
inactive: Potency [1] | Potency [2] | Potency [3] | Potency [4]

COC(=O)C1=COC(O[C@@H]2O[C@H](COC(=O)/C=C/c3ccc(O)cc3)[C@@H](O)[C@H](O)[C@H]2O)C2C(CO)=CCC12 (some centres undefined)
inactive: Potency [1] | Potency [2] | Potency [3] | Potency [4]

CC(=O)c1[nH]cc(CCC(=O)O)c1CC(=O)O
inactive: Potency [1] | Potency [2] | Potency [3] | Potency [4]

CC(=O)/C=C/C1(O)C(C)(C)CC(O)CC1(C)O (centres undefined)
inactive: Potency [1] | Potency [2] | Potency [3] | Potency [4]

Cc1cc(CO)c(O)c(C(=O)CC2CC(=O)NC(=O)C2)c1
inactive: Potency [1] | Potency [2] | Potency [3] | Potency [4]

H-DPPDPDRFYGMM-NH2
inactive: Potency [1] | Potency [2] | Potency [3] | Potency [4]

CC1(C)CCC2(C(=O)O)C(O)CC3(C)C(=CCC4C5(C)CCC(OC6OC(CO)C(O)C(O)C6OC6OC(CO)C(O)C(O)C6OC6OCC(O)(CO)C6O)C(C)(C)C5CCC43C)C2C1 (centres undefined)
inactive: outcome [1] inactive [at 9.29 µM] | outcome [2] inactive [at 9.29 µM] | Potency [3] | Potency [4]

COC(=O)C1=CO[C@@H](O[C@@H]2O[C@H](CO[C@@H]3O[C@H](CO)[C@@H](O)[C@H](O)[C@H]3O)[C@@H](O)[C@H](O)[C@H]2O)[C@@H]2C(CO)=CC[C@H]12
inactive: Potency [1] | Potency [2] | Potency [3] | Potency [4]

COc1cc(O[C@@H]2O[C@H](CO[C@H]3OC[C@](O)(CO)[C@H]3O)[C@@H](O)[C@H](O)[C@H]2O)cc(OC)c1O
inactive: Potency [1] | Potency [2] | Potency [3] | Potency [4]
